# Compound activity as filed in PubChem BioAssay.
# KB-V1 cytotox: KB-V1 MDR subline cytotoxicity; KB-V1 MDR cells viability, CellTiter-Glo, 72 h; Potency, µM (series often up to 46.1 µM), hits mostly cytotoxic; 3.4% of 400,000 active; note: nearly all actives have a fitted effect of over 60% in size
#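 qHTS viability screen in drug-selected KB-V1 MDR cells: 72 h compound treatment at 37 degrees C, ATP luminescence end point.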
# TGFb SMAD3 inh: blocks TGF-b signaling; AID 588855; HepG2 CAGA-GFP TGF-b/SMAD3 reporter, GFP fluorescence, 18 h; TGF-beta stimulated, 500 pg/mL final; 1.2% of 410,000 active; Potency, µM (doses to about 46.1 µM), actives largely listed as inhibitors; note: nearly all actives have a fitted effect of over 65% in size
#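 Per well, imaged GFP fluorescence of HEPG2 CAGA-GFP cells gives the signal; cells get compound, then TGF-beta (500 pg/mL final), 18 h at 37 degrees C; %Activity versus -TGF-beta and +DMSO controls.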
# KB-3-1 cytotox: kills parental KB-3-1 adenocarcinoma cells. KB-3-1 viability, CellTiter-Glo ATP luminescence, 72 h. Potency, µM (series often up to 46.1 µM), most hits filed as cytotoxic. 1.4% of 400,000 active; note: nearly all actives have a fitted effect of over 60% in size
#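 Multi-concentration cytotoxicity screen in KB-3-1 cells grown in DMEM lacking phenol red with 10% FBS. After 72 h at 37 °C with compound, ATP-dependent luminescence was recorded.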
# HepG2 tox: kills HepG2 cells in TGF-b inhibitor counter-screen | HepG2 CAGA-GFP viability, ATP luminescence, 18 h | Potency, µM (doses to about 46.1 µM), actives largely listed as cytotoxic | 0.76% of 410,000 active | AID 588856
#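 CellTiter-Glo luminescence gave cytotoxicity after 18 hours at 37 degrees C. The cells were HepG2 CAGA-GFP in 1% FBS DMEM, stimulated with 500 pg/mL TGF-beta after compound addition. %Activity was normalised to no-cell wells (complete cell-killing) and DMSO (no toxicity), and curves were fitted and classified.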
# S2 tox: viability counter-screen for ATXN expression inhibitors; S2 cells (HEK-293 line with an ATXN2-luciferase reporter) viability, CellTiter-Fluor protease fluorescence, 24 h; Potency, µM (top dose mostly 56.7 µM), actives largely listed as cytotoxic; 0.49% of 400,000 active; note: nearly all actives have a fitted effect of over 40% in size
# ATXN2 expr inh: reduces ATXN2 reporter expression in HEK-293 cells | HEK-293 ATXN2-luciferase reporter, luminescence, 24 h | Potency, µM (series often up to 57 µM), hits mostly inhibitors | 0.72% of 360,000 active | AID 1745845; note: nearly all actives have a fitted effect of over 55% in size
#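 qHTS (up to 57 uM final) was run with 24 h compound exposure of reporter cells at 37 °C. Each well was multiplexed: SteadyGlo luminescence measured ATXN2-luciferase expression after a fluorogenic Gly-Phe-AFC viability readout (25 uM final).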
# Hits are given with their value; . = inactive; ? = inconclusive; / = not tested or not shown. Most compounds without a hit are left out; they make up all but 5.9% or so of the library. Calls come from the whole dose curve; as a rule, active = well fitted curve in the direction sought with a large enough effect; inconclusive = small, poorly fitted or top-dose-only effect, or another doubt; inactive = no such curve, though single readings can be large; an effect the other way counts as inactive or inconclusive.
SMILES,KB-V1 cytotox,TGFb SMAD3 inh,KB-3-1 cytotox,HepG2 tox,S2 tox,ATXN2 expr inh
CC(=O)Nc1ccc(C(=O)OCc2ccc(Br)cc2)cc1,18.4µM,?,.,.,.,.
Cc1ccc(OCc2nc(C#N)c(NCCc3ccccc3)o2)cc1,.,22µM,.,.,/,/
Cc1ccc(Cl)cc1Nc1nc(-c2sc(NC(=O)c3ccco3)nc2C)cs1,?,.,21µM,.,.,.
Cc1noc(C)c1COc1cccc(C(=O)OCC(=O)N2CC(=O)Nc3ccccc32)c1,?,.,1.46µM,.,.,.
CCOC(=O)N1CCN(c2cc(C)c(C(C)=O)cc2F)CC1,.,.,.,.,.,.
Cc1c(C#N)c2ccccc2n1C,.,.,?,.,.,.
CCC(C(=O)O)c1ccc(N2Cc3ccccc3C2=O)cc1 (stereo not drawn),/,/,/,/,.,.
Cc1ccccc1N1CCN(CCC(=O)Nc2ccc(F)cc2)CC1,18.4µM,.,?,.,.,/
CCc1nn(CC(=O)NCc2cccc(OC)c2OC)c(=O)c2cc3occc3n12,/,/,/,.,/,/
Cc1ccc(N2CCN(C(=O)c3cn(C)c4ccc(S(=O)(=O)N5CCCC5)cc4c3=O)CC2C)cc1 (stereo not drawn),/,.,/,.,/,/
COc1ccccc1CNC(=O)c1cc2ccc3ccc(C)[nH]c3c2n1,?,?,.,.,.,?
CCOC(=O)/C(=C\c1cccnc1)C(=O)c1cc(C(C)=O)c(Nc2ccccc2)s1,6.5µM,2.8µM,3.3µM,.,4.5µM,3.5µM
COc1ccc(C(=O)C=Cc2ccc3c(c2)OCO3)cc1OC,?,.,?,.,?,/
Cc1cc(C)c2c(c1)/C(=C/C(=O)c1ccc(Br)s1)C(=O)N2,23µM,.,18µM,.,?,18µM
Cc1ccc(CN2CCN(C3CCN(C(=O)Nc4ccc(C)cc4Cl)CC3)C(=O)C2=O)cc1,.,.,.,.,.,.
CC1CCC(C(=O)c2c(O)c3ccccc3oc2=O)CC1 (stereo not drawn),3.7µM,.,?,.,.,.
CCc1nnc(NC(=O)CSc2nnc(-c3ccccc3O)o2)s1,?,.,.,.,.,.
COc1cccc(C(=O)Nc2ccc3[nH]c(=O)[nH]c3c2)c1OC,0.73µM,.,1.2µM,.,/,.
CCOC(=O)COc1cccc2c(=O)n(CC(=O)NCc3ccc(F)cc3)ccc12,1.46µM,?,0.581µM,.,?,/
CC12c3ccccc3C(c3ccccc31)C1C(=O)N(c3cccnc3)C(=O)C12 (stereo not drawn),14.6µM,.,.,.,.,.
Cc1ccc(-n2c(C)cc(/C=N/NC(=O)c3ccc(CN4CCOCC4)cc3)c2C)cc1,16µM,.,.,.,.,.
CNC(=S)N1N=C(c2cccs2)CC1c1ccc(OC)cc1 (stereo not drawn),.,.,.,.,.,.
CC(Oc1ccccc1)C(=O)N(CCC1=CCCCC1)c1c(N)n(Cc2ccccc2)c(=O)[nH]c1=O (stereo not drawn),.,18µM,.,.,.,.
Cc1ccccc1C[n+]1cccc2ccccc21,.,.,?,.,.,.
COc1ccc(CN(C(=O)c2oc3ccccc3c2C)C2CCS(=O)(=O)C2)cc1OC (stereo not drawn),.,.,.,.,.,.
SMILES,KB-V1 cytotox,TGFb SMAD3 inh,KB-3-1 cytotox,HepG2 tox,S2 tox,ATXN2 expr inh
CCOc1ccc(-c2cc(CCCC(=O)NCCc3ccc(OCC)c(OCC)c3)no2)cc1,.,.,.,.,.,.
COc1ccc2[nH]c(C)cc2c1,.,.,.,.,/,/
COc1ccccc1CNC(=O)c1ccc(-c2ccccc2Cl)o1,.,16µM,.,.,.,.
COC(=O)[C@]12CCCCC=C1N(Cc1ccco1)C(=O)[C@H](CC(=O)NCC13CC4CC(CC(C4)C1)C3)C2,.,/,.,/,?,?
Cc1cc(C)c(NC(=O)CN2c3ccccc3S(=O)(=O)c3ccccc32)c(C)c1,.,.,.,.,.,.
O=C(CN(Cc1ccccc1)S(=O)(=O)c1ccccc1)N/N=C/c1ccc([N+](=O)[O-])cc1,2.1µM,.,.,.,?,.
Cc1ccc(C(=O)CC(=O)c2ccc(C(C)(C)C)cc2)cc1,.,.,.,.,.,.
CC(C)OCCCNC(=O)CSc1c2c(nc3ccc(Cl)cc13)CCCC2,/,11µM,/,.,/,/
Cc1ccc(SCCC(=O)Nc2ccccc2C(=O)NC(C)C)cc1,2.91µM,.,.,.,.,.
Cc1cccc(NC(=O)c2sc3nc(-c4ccccc4)cn3c2C)n1,21µM,.,.,.,?,?
Cc1cc(C(=O)OCC(=O)N2CC(=O)Nc3ccccc32)c(C)n1-c1ccc(F)cc1,16.4µM,?,?,.,.,.
CCCN1C(=O)/C(=N\OCC(=O)Nc2ccc(C(C)C)cc2)c2ccccc21,?,.,.,.,.,.
CCc1nnc(NC(=O)c2ccncc2)s1,.,.,.,.,.,.
CCOC(=O)CN1C(=O)C(Sc2n[nH]c(-c3cccc(C)c3)n2)CCc2ccccc21 (stereo not drawn),21µM,.,.,.,.,.
COCc1c(C#N)c(NCCc2ccc(F)cc2)nc(C)c1[N+](=O)[O-],5.17µM,.,?,.,.,.
O=C(C[n+]1ccccc1)c1ccc(I)cc1,?,.,?,.,/,/
Cc1ccc(O)c(-c2n[nH]c3c2C(c2ccccc2F)N(Cc2ccco2)C3=O)c1 (stereo not drawn),?,?,.,11.2µM,/,?
COc1cccc(N=Nc2ccc(O)c3ncccc23)c1,.,?,4.6µM,.,16µM,?
C=CCn1c(SCC(=O)Nc2nccs2)nnc1-c1cc2cccc(OC)c2o1,2.1µM,?,.,.,?,?
COc1ccc(C(NC(=O)c2cc(OC)ccc2OC)c2ccccc2)cc1 (stereo not drawn),8.2µM,.,?,.,.,.
